Source: PubChem BioAssay
Only some compounds are listed: those with a hit (about 5.7% of all), similar ones and a draw of the others.
AHR act – human AHR activation; AHR-responsive luciferase reporter cells, luminescence; activation, % at 5 µM; 2.5% of 320,000 active; in the data active means activation above about 47%;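 further: 0% = vehicle wells and 100% = reference agonist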
DAX1 inh-1 – inhibitors of DAX1 repression of SF-1 activated StAR promoter. 1.1% of 370,000 active. HEK293T StAR-luciferase reporter, SF-1/DAX-1 repression relief. inhibition, % at 6.8 µM;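 active means inhibition above the mean over all tested compounds plus 3 SD, cut at about 3.6% in these data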;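 further: 0% = DAX-1 cells with DMSO and 100% = cells lacking DAX-1 with DMSO; higher inhibition means more luminescence from relief of DAX-1 repression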
DAX1 inh-2 – NR0B1 (DAX1) inhibition; AID 504766; P51843; 0.99% of 340,000 active; HEK293 Gal4-DAX1 luciferase reporter, luminescence; inhibition, % at 6.75 µM;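 active means inhibition above the mean over all tested compounds plus 3 SD, cut at about 4.2% in these data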;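 further: 0% = DAX1-transfected cells with DMSO and 100% = empty-vector control cells with DMSO; inhibition shows as a rise in luminescence from relieved DAX1 repression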
ssDAF12 agonist – activators of S. stercoralis DAF-12 nuclear receptor | HEK293 ssDAF-12/GRIP1 lit1-tk-luc reporter, luminescence; % of 3 µM dafachronic acid response | activation, % at 6.8 µM | 1% of 370,000 active | AID 652126;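 active means activation above the mean over all tested compounds plus 3 SD, cut at about 0.9% in these data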;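 further: 0% = DMSO-only wells and 100% = 3 µM delta7-dafachronic acid wells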
hcDAF-12 act – activators of H. contortus DAF-12 nuclear receptor; 1.4% of 370,000 active; activation, % at 6.8 µM; HEK293 hcDAF-12 lit1-tk-luc reporter, luminescence; 0% DMSO, 100% Δ7-dafachronic acid;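 active means activation above the mean of all tested compounds plus 3 SD, cut at about 5.5% in these data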;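 further: 100% = response to 3 µM Δ7-dafachronic acid high control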
hgDAF12 agonist – activates the H. glycines DAF-12 receptor ligand-binding domain. HEK293 GAL4-hgDAF12 UAS-luciferase reporter, agonist luminescence; normalized to butyrate control. activation, % at 6.8 µM. 1.8% of 370,000 active. AID 687014;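 active means activation above a cutoff set at the mean of all screened compounds plus 3 SD, cut at about 10% in these data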;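 further: 0% = DMSO wells and 100% = sodium butyrate wells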
An asterisk follows results filed as active; nt = not tested or not shown.

SMILES	AHR act	DAX1 inh-1	DAX1 inh-2	ssDAF12 agonist	hcDAF-12 act	hgDAF12 agonist
CCC(=O)Nc1ccc(S(=O)(=O)Nc2ncccn2)cc1	1.1	-0.4	2.2	-1.2	-0.5	1.5
COc1ccc(N=Nc2ccc(O)c3ncccc23)cc1	48.0*	-0.4	0.7	-0.8	-1.0	2.6
O=C(c1ccc(CS(=O)(=O)c2c(Cl)cccc2Cl)o1)N1CCN(c2ccccn2)CC1	93.8*	-0.9	-0.9	-0.6	-1.9	-4.6
COc1cc(C(=O)OCc2cccc(S(=O)(=O)N3CCOCC3)c2)ccc1OCC(C)C	0.0	1.3	-0.4	-1.6	-0.9	-1.9
Cc1ccc2[nH]c(=O)c(CN(Cc3nnnn3C3CCCC3)C3CCCCC3)cc2c1	3.5	0.5	0.9	-1.5	1.2	0.4
CCN1CCN(C(CNS(=O)(=O)c2ccccc2)c2cccnc2)CC1 (configuration not stated)	0.8	1.7	1.8	-1.1	-0.6	1.3
C/C(=C\c1ccc(Cl)cc1)C(=O)c1c(C)cc(C)[nH]c1=O	-2.6	-0.2	4.5*	-1.1	-0.8	3.8
O=C(Nc1nnc(C2CC2)s1)c1cccs1	14.7	3.8*	0.4	-0.4	0.8	5.0
CS(=O)(=O)Nc1ccc(N2CCN(c3ccc(C(F)(F)F)cn3)CC2)nc1	-5.1	-2.1	-5.2	-1.7	-5.5	-8.3
Cc1cc(C)cc(NC2=C(N)C(=O)c3ccccc3C2=O)c1	54.7*	nt	2.0	nt	nt	nt
O=C(C1=C(O)C(=O)N(CC2CCCO2)C1c1ccccc1[N+](=O)[O-])c1ccco1 (configuration not stated)	21.6	0.0	0.7	1.2*	5.3	1.0
O=C1CCCC2=C1C(c1ccc(OS(=O)(=O)c3ccc(Cl)cc3)cc1)C1=C(CCCC1=O)O2	-1.0	-0.3	7.2*	-1.4	-1.2	-0.6
CC(=O)N1c2ccc(S(=O)(=O)NCC3CCC(C(=O)N4CCC(C)CC4)CC3)cc2CC1C (configuration not stated)	-0.8	-3.3	-0.5	-1.5	-0.3	-2.5
Cc1c[nH]c2cccc(-c3ccccc3)c12	nt	-0.2	nt	-1.4	0.1	1.2
O=C(NC(=S)NC1CCC(O)CC1)c1ccco1 (configuration not stated)	2.6	4.1*	0.2	-0.7	-1.1	4.2
COc1cc(NS(=O)(=O)c2ccc(NC(=S)NC(=O)c3ccco3)cc2)nc(OC)n1	0.2	0.2	4.7*	-0.9	0.0	1.4
CSc1ccccc1OCc1cc(C(=O)N2CCCC2c2nonc2C)no1 (configuration not stated)	11.1	1.1	0.8	0.3	5.9*	12.8*
CCOC(=O)[C@H]1[C@H]2COc3ccc(OC)cc3[C@@H]2N2C(=O)CN(Cc3ccco3)C(=O)[C@@]12C	-2.9	-0.2	-0.6	-0.9	-0.5	-1.8
O=C(NC1CCCCC1)Oc1ccccc1	-2.9	-0.1	6.9*	-0.7	2.6	1.6
Cc1nn(-c2ccccn2)c2c1-c1nc(N3CCOCC3)ncc1CC2	38.9	0.3	-1.0	-1.1	-1.6	-0.4
Cc1cccc(OCC(=O)N/N=C/c2cn[nH]c2-c2ccc(Cl)c(Cl)c2)c1	47.1*	-0.8	0.3	-1.4	-1.9	-1.2
CCc1ccc(C(=O)C(C)OC(=O)CNS(=O)(=O)c2ccc(C)cc2)cc1 (configuration not stated)	3.0	-0.2	0.0	-0.9	-0.6	0.6
COc1ncccc1-c1nnn(-c2ccccc2)n1	31.4	3.2	1.9	1.3*	5.7*	11.2*
C(=C\c1nc(N2CCCCCC2)c2ccccc2n1)/c1ccccc1	77.9*	0.1	-1.1	-1.2	-2.0	4.8
CC(NS(=O)(=O)c1ccc(N)cc1)C1CC2CCC1C2 (configuration not stated)	-1.5	-0.1	2.0	-1.4	-1.0	-0.2
SMILES	AHR act	DAX1 inh-1	DAX1 inh-2	ssDAF12 agonist	hcDAF-12 act	hgDAF12 agonist
CSc1nc(C)c2c(n1)N(c1cccc(C)c1)CC2	7.3	0.3	1.2	-1.7	-2.3	0.5
COc1cc(CN2C(=O)C(C)ON=C2c2ccccc2F)cc(OC)c1 (configuration not stated)	nt	-0.6	nt	-1.4	-4.4	0.1
COc1ccc(OC)c(NC(=O)O[C@@H]2CC[C@@]34CCCN3C(=O)CCC[C@H]4C2)c1	nt	nt	nt	-0.6	-1.0	4.2
CCOC(=O)c1nc(-c2ccc(OC)c(OC)c2)no1	-0.7	0.7	0.4	-1.4	-0.6	0.7
O=C(c1ccccc1)N(CCCn1ccnc1)C(c1ccccc1)c1nc2ccccc2[nH]1 (configuration not stated)	nt	3.6*	nt	-0.9	4.3	3.9
Cc1csc(CN(C)C(=O)C2CCC(=O)N(CCN(C)C)C2)n1 (configuration not stated)	7.9	0.8	0.6	-0.9	-1.4	-1.7
O=C(O)c1ccc2cccnc2n1	2.2	-0.8	-0.9	1.3*	-0.4	0.9
CCC(C)C(=O)Nc1nc2ccc(OC)cc2s1 (configuration not stated)	-4.2	1.9	nt	-0.5	1.7	6.3
COc1cc2c(C)nc3onc(-c4ccccc4)c3c2cc1OC	71.2*	-0.5	0.7	-0.8	1.8	4.5
Cc1ccc(S(=O)(=O)NNC(=O)c2sccc2-n2cccc2)cc1	2.8	0.3	-1.4	-1.5	0.9	1.7
O=C(N/N=C\c1ccc(-c2ccccc2[N+](=O)[O-])o1)C1COc2ccccc2O1 (configuration not stated)	64.5*	-1.2	-0.9	-0.1	3.9	-5.7
Cc1ccccc1C1=NC(c2ccc(F)cc2F)ON1 (configuration not stated)	10.6	0.0	0.4	-0.9	-0.7	1.8
O=C(NCCc1ccc(Cl)cc1)c1ccc2ccccc2n1	9.5	0.4	0.2	-1.3	6.0*	4.7
Cc1cc(C2=NNC(=NC3CC3)SC2)c(C)n1Cc1ccco1	-3.9	-4.1	-3.3	-3.6	-10.0	-20.5
CN(C)C(=S)Nc1ccc2c(c1)OCO2	2.7	-0.2	-0.4	-1.0	-1.1	-0.6
CCN(CC)CCNC(=O)c1cccc(NC(=O)C(=O)c2ccccc2NC(C)=O)c1	4.0	0.4	0.8	-0.3	5.9*	3.6
Cc1cccc(-n2nnc(C(=O)Nc3ccc(F)cc3)c2N)c1	-2.2	2.4	0.9	-0.2	3.4	11.6*
CCN(CC)CCNC(=O)c1cc2c(-c3cccc(OC)c3)nn(C)c2s1	47.8*	0.6	-0.3	1.2*	5.4	3.9
Fc1cccc(CNc2ncnc3cc(Cl)ccc23)c1F	48.5*	-1.2	-1.5	-1.0	1.7	-1.8
CCOc1cc(C(=O)Nc2ccc(S(=O)(=O)Nc3nnc(CC)s3)cc2)cc(OCC)c1OCC	0.8	-0.4	-0.9	-1.4	-0.7	-0.4
CCOCCCn1c(SCC(=O)NCc2ccc3c(c2)OCO3)nc2ccccc2c1=O	70.3*	-0.6	0.8	-1.4	-1.4	-3.4
N#Cc1c(-c2cccc(Br)c2)cc(-c2cccnc2)nc1N	23.1	-0.2	-0.7	-1.5	-1.9	1.8
